In PubChem BioAssay (NCATS):
Where “and” joins values, the source holds several entries; their conditions need not be identical. Identical values can stand only once. Unmarked numbers belong to inactive results. Inconclusive results are not listed. Calls of active or inactive are those of the source. Calls follow the shape of the dose curve; as a rule, active = well fitted curve in the direction sought with a large enough effect; inconclusive = small, poorly fitted or top-dose-only effect, or another doubt; inactive = no such curve, though single readings can be large; an effect the other way counts as inactive or inconclusive.

What follows are compounds tested against Cytochrome P450 3A4 (Homo sapiens) (UniProt P08684) (assay: qHTS Assay for Inhibitors and Substrates of Cytochrome P450 3A4 (AID 884; also: nearly all actives have a fitted effect of over 50% in size; as to activity change, negative = inhibition: % is scaled to controls: 0 for no effect and ±100 for the full control effect)). Conditions: recombinant CYP3A4, Luciferin-PPXE luminescence; series mostly up to 57.1 µM; activity change, negative = inhibition: at the top concentration.
Method in brief: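 Luminescent readout of luciferin produced by CYP3A4 (20 nM) dealkylation of Luciferin-PPXE, 25 uM (its KM). NADPH-driven reaction ran 60 min at RT after 10 min compound preincubation; data scaled to 57 uM ketoconazole as 100% inhibition.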
Potency is read from the fitted curve at half-maximal effect.

Cytochrome P450 3A4 (Homo sapiens), sequence (P08684 whole entry, looked up): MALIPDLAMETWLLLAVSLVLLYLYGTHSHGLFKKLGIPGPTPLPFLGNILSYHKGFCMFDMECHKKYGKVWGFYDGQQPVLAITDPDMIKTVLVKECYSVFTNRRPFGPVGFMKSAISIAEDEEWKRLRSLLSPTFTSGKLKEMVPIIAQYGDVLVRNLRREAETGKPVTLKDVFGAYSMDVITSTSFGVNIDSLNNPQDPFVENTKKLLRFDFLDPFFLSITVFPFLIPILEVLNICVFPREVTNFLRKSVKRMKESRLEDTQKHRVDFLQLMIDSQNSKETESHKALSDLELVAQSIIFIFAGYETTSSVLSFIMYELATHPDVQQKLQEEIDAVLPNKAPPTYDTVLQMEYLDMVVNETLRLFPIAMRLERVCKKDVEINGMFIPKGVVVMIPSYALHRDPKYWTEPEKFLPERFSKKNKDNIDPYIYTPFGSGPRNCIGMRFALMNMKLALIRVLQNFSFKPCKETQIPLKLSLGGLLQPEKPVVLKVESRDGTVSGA

Question: For c1ccc2c(c1)CC(N1CCN(c3cccc4c3OCCO4)CC1)C2, which “activity change, negative = inhibition” value is on record?
Answer: 66.7%

Question: With c1ccc(C(NCCNC(c2ccccc2)c2ccccc2)c2ccccc2)cc1 as the compound, how does the “activity change, negative = inhibition” value read?
Answer: 65.9%

Question: With O=C1NC(=O)c2cc(Nc3ccccc3)c(Nc3ccccc3)cc21 as the compound, how does the Potency read?
Answer: 1.58 µM (active)

Question: Which Potency does the source give for Nc1nc2c(cnn2CCc2ccccc2)c2nc(-c3ccco3)nn12 here?
Answer: 31.6 µM (active)

Question: With N[C@@H](Cc1ccc(O)c(I)c1)C(=O)O as the compound, how does the “activity change, negative = inhibition” value read?
Answer: -6.65%

Question: How did the “activity change, negative = inhibition” value turn out when C=C(C)C1CC=C(C(=O)O)CC1 (stereo not drawn) was run?
Answer: 0.364%

Question: CC(C)(C)c1ccc(/C=C/C(=O)Nc2ccc3c(c2)OCCO3)cc1 was tested. Which “activity change, negative = inhibition” value did it give?
Answer: -16.2%

Question: How did the Potency turn out when O=C1OC(=O)C2C3CCC(O3)C12 (stereo not drawn) was run?
Answer: inactive

Question: For COc1cc(N)c(Cl)cc1C(=O)OCCN1CCCCC1, which Potency is on record?
Answer: 15.8 µM (active)

Question: How did the “activity change, negative = inhibition” value turn out when CN1C2CCC1CC(OC(c1ccccc1)c1ccccc1)C2 (stereo not drawn) was run?
Answer: -19.4%

Question: With CC(C)Cn1c(=O)n(C)c(=O)c2[nH]cnc21 as the compound, how does the Potency read?
Answer: 3.98 µM (active) and 15.8 µM (active) and 12.6 µM (active)

Question: With Nc1ccc(-c2nc3ccc(-c4nc5ccc(N)cc5[nH]4)cc3[nH]2)cc1 as the compound, how does the Potency read?
Answer: 0.0631 µM (active)

Question: Which “activity change, negative = inhibition” value does the source give for CN(C)CCC(c1ccc(Br)cc1)c1ccccn1 (stereo not drawn) here?
Answer: -8.26%

Question: Which Potency does the source give for CCCCCCCCCCC(C)(C)C(=O)Nc1c(OC)cc(OC)cc1OC here?
Answer: 7.94 µM (active)

Question: For CC1=C(/C=C/C(C)=C/C=C/C(C)=C\C(=O)O)C(C)(C)CCC1, which “activity change, negative = inhibition” value is on record?
Answer: -2.76%

Question: For C=CC[C@H](N)C(=O)O, which “activity change, negative = inhibition” value is on record?
Answer: 50.4%

Question: How did the Potency turn out when N#C/C(=C\c1ccc(O)c(O)c1)C(=O)NCCc1ccccc1 was run?
Answer: 3.98 µM (active)

Question: With Cc1ccc([N+](=O)[O-])cc1S(=O)(=O)N(C)C as the compound, how does the Potency read?
Answer: inactive

Question: For c1ccc(C2CN3CCSC3=N2)cc1 (stereo not drawn), which “activity change, negative = inhibition” value is on record?
Answer: -16%

Question: With CC(C)(C)c1cc(/C=C(\C#N)C(N)=S)cc(C(C)(C)C)c1O as the compound, how does the Potency read?
Answer: 3.98 µM (active)

Question: Cn1c(=O)c2[nH]c(C3CCCC3)nc2n(C)c1=O was tested. Which Potency did it give?
Answer: 39.8 µM (active)

Question: Which Potency does the source give for Nc1ccc(-c2ccc3ccccc3n2)cc1 here?
Answer: 3.98 µM (active)

What follows are compounds tested against Cytochrome P450 3A4 (Homo sapiens) (UniProt P08684) (assay: qHTS Assay for Activators of Cytochrome P450 3A4 (AID 885; also: nearly all actives have a fitted effect of over 65% in size)). Conditions: recombinant CYP3A4, Luciferin-PPXE luminescence, 60 min; series mostly up to 57.1 µM; activity change, positive = activation: at the top concentration.
Method in brief: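 Human CYP3A4 dealkylates Luciferin-PPXE to luciferin, which luciferase detection converts to light. Substrate was at its KM (25uM), buffer 200mM KPO4, reaction 60 min at RT.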

Question: For c1ccc2c(c1)CC(N1CCN(c3cccc4c3OCCO4)CC1)C2, which Potency is on record?
Answer: 25.1 µM (active)

Question: How did the “activity change, positive = activation” value turn out when CCCn1c(=O)c2c(ncn2C)n(CCC)c1=O was run?
Answer: -30.1%

Question: NC1CONC1=O (stereo not drawn) was tested. Which “activity change, positive = activation” value did it give?
Answer: -49.4%

Question: With c1ccc(C(NCCNC(c2ccccc2)c2ccccc2)c2ccccc2)cc1 as the compound, how does the Potency read?
Answer: 5.01 µM (active)

Question: Which “activity change, positive = activation” value does the source give for O=C1NC(=O)c2cc(Nc3ccccc3)c(Nc3ccccc3)cc21 here?
Answer: -74.8%

Question: With Nc1nc2c(cnn2CCc2ccccc2)c2nc(-c3ccco3)nn12 as the compound, how does the “activity change, positive = activation” value read?
Answer: -81.6%

Question: Which “activity change, positive = activation” value does the source give for CCN(CC)CCCCCCCCOC(=O)c1cc(OC)c(OC)c(OC)c1 here?
Answer: -42.9%

Question: With COc1cc(N)c(Cl)cc1C(=O)OCCN1CCCCC1 as the compound, how does the “activity change, positive = activation” value read?
Answer: -92.6%

Question: Which Potency does the source give for CC(C)Cn1c(=O)n(C)c(=O)c2[nH]cnc21 here?
Answer: inactive

Question: For CN(C)CCCc1cc(C(=O)Nc2ccc(-c3ccncc3)cc2)ccc1O, which “activity change, positive = activation” value is on record?
Answer: -51.5%

Question: With CCSC(=N)N as the compound, how does the “activity change, positive = activation” value read?
Answer: -30.5%

Question: With O=C1Cc2c([nH]c3ccc(Br)cc23)-c2ccccc2N1 as the compound, how does the “activity change, positive = activation” value read?
Answer: -82.1%

Question: With NC(=O)CNCCC(c1ccccc1)c1ccccc1 as the compound, how does the Potency read?
Answer: inactive

Question: How did the “activity change, positive = activation” value turn out when Nc1ccc(-c2nc3ccc(-c4nc5ccc(N)cc5[nH]4)cc3[nH]2)cc1 was run?
Answer: -80.8%

Question: Which “activity change, positive = activation” value does the source give for CCCCCCCCCCC(C)(C)C(=O)Nc1c(OC)cc(OC)cc1OC here?
Answer: -82.2%

Question: How did the “activity change, positive = activation” value turn out when CN1CCN(c2nc3cc(C(F)(F)F)ccc3n3cccc23)CC1 was run?
Answer: -33.3%

Question: How did the “activity change, positive = activation” value turn out when N#C/C(=C\c1ccc(O)c(O)c1)C(=O)NCCc1ccccc1 was run?
Answer: -82.2%

Question: With S=C(S)N1CCCC1 as the compound, how does the “activity change, positive = activation” value read?
Answer: -44.9%

Question: Cc1ccc([N+](=O)[O-])cc1S(=O)(=O)N(C)C was tested. Which “activity change, positive = activation” value did it give?
Answer: -37.4%

Question: Which “activity change, positive = activation” value does the source give for C=C1C(=O)O[C@@H]2[C@H]3O[C@]3(C)CCC=C(C)CC[C@@H]12 here?
Answer: -48%

Question: With CC(C)(C)c1cc(/C=C(\C#N)C(N)=S)cc(C(C)(C)C)c1O as the compound, how does the “activity change, positive = activation” value read?
Answer: -101%

Question: For Clc1nccc2c1ccc1ccccc12, which “activity change, positive = activation” value is on record?
Answer: -47.9%

Question: How did the “activity change, positive = activation” value turn out when O=C(O)/C=C/c1ccc(O)c(O)c1 was run?
Answer: -40.1%

Question: For Cn1c(=O)c2[nH]c(C3CCCC3)nc2n(C)c1=O, which “activity change, positive = activation” value is on record?
Answer: -60.9%

Question: How did the “activity change, positive = activation” value turn out when Nc1ccc(-c2ccc3ccccc3n2)cc1 was run?
Answer: -97.3%

Question: How did the “activity change, positive = activation” value turn out when Nc1ccc(N2C(=O)c3ccccc3C2=O)c(Cl)c1 was run?
Answer: -94.3%
